Measured values reported in PubChem BioAssay AID934 (National Center for Advancing Translational Sciences (NCATS), 2007).
Inconclusive results are not listed. Calls of active or inactive are those of the source. Calls follow the shape of the dose curve; as a rule, active = well fitted activation curve with a large enough effect; inconclusive = small, poorly fitted or top-dose-only effect; inactive = flat fitted curve, though single readings scatter.

Test: Parental Cell Counter Screen for Stat Signaling Pathway Assay
Settings: ME-180 (cervical carcinoma) parental cells, blue fluorescence artefact counter-screen; series mostly up to 38.3 µM; activity (fluorescence increase): at the top concentration
Excerpt: NIH Molecular Libraries Screening Centers Network [MLSCN] NIH Chemical Genomics Center [NCGC] MLSCN Grant: None NCGC Assay Overview: This assay is a counter screen for the Stat signaling pathway assay (PubChem AID 446). The Stat assay is cell-based and measures Interleukin 6 (IL-6) mediated modulation of a beta-lactamase reporter gene controlled by a STAT inducible element (SIE-bla cells, Invitrogen). IL-6 is a cytokine that signals via the JAK/STAT pathway and is implicated in cancer and inflammation. […] Compounds active in the parental ME-180 cells are likely fluorescent.
NCGC Assay Protocol Summary: Cells were trypsinized, washed in assay medium (AM, OPTI MEM with 0.5% fetal bovine serum, 0.1 mM nonessential amino acids, 1 mM sodium pyruvate, 10mM HEPES pH 7.3, 100U/ml penicillin, and 100 ug/ml streptomycin) and suspended at […] in AM. Approximately 2500 cells in 5 uL/well was dispensed into 1536-well plates and the cells were incubated overnight at 37 C. 23 nL of compound were delivered by a pin tool and 1 uL of IL-6 (40 pM final concentration in AM) was added. After plates were incubated at 37 C for 5 hrs, 1uL of detector mix (LiveBLAzerTM, Invitrogen) was added, the plates incubated at room temperature for 2.5 hrs, and fluorescence intensity at 460 and 530 nm emissions was measured at 405 nm excitation by an Envision (Perkin Elmer).

Row | SMILES | activity (fluorescence increase) | Potency
1 | CC[C@]1(O)C(=O)OCc2c1cc1n(c2=O)Cc2cc3ccccc3nc2-1 | 9.35% (inactive) | –
2 | COc1cccc2c1C(=O)c1c(O)c3c(c(O)c1C2=O)C[C@](O)(/C(C)=N\O)C[C@@H]3O[C@H]1C[C@H](N)[C@@H](O)[C@H](C)O1 | 4.72% (inactive) | –
3 | COc1ccc2c3c([nH]c2c1)C(C)=NCC3 | – | 12.6 µM (active)
4 | Cc1c2ccncc2c(C)c2c1[nH]c1ccccc12 | – | 15.8 µM (active)
5 | COC(=O)C(O)(c1ccc(NC(=O)c2ccco2)c(OC)c1)C(F)(F)F (stereo not given) | – | 0.0063 µM (active)
6 | O=c1ccc2cc(O[C@H]3O[C@@H](CO)[C@@H](O)[C@@H](O)[C@@H]3O)c(O)cc2o1 | – | 15.8 µM (active)
7 | CCn1cnc2c(Nc3cccc(Cl)c3)nc(N[C@@H]3CCCC[C@H]3N)nc21 | 13.2% (inactive) | –
8 | COC1=C(C)C(=O)c2c(c(COC(N)=O)c3n2C[C@@H]2[C@@H]3N2C)C1=O (stereo not given in full) | – | 12.6 µM (active)
9 | c1ccc2c(c1)[I+]c1ccccc1-2 | 26.2% (inactive) | –
10 | CN(N=O)c1ccc(O)c(O)c1 | 11.3% (inactive) | –
